Results reported in PubChem BioAssay AID743048 (Broad Institute, 2013).
Results with a measured potency or affinity are listed apart.

The compounds below were run against Paired box protein Pax-2 (Homo sapiens) (UniProt Q02962) (assay: inhibitors acting on PAX2 in cells – cell-based, plate reader, dry powder samples, selectivity assay for PAX8 inhibitor project, dose response (AID 743048)). Settings: Pax2 cell-based reporter; series mostly up to 50 µM; activity, negative = inhibition: at the top concentration; call rule not given here.
Sequence of Paired box protein Pax-2 (Homo sapiens) (Q02962 whole entry, looked up): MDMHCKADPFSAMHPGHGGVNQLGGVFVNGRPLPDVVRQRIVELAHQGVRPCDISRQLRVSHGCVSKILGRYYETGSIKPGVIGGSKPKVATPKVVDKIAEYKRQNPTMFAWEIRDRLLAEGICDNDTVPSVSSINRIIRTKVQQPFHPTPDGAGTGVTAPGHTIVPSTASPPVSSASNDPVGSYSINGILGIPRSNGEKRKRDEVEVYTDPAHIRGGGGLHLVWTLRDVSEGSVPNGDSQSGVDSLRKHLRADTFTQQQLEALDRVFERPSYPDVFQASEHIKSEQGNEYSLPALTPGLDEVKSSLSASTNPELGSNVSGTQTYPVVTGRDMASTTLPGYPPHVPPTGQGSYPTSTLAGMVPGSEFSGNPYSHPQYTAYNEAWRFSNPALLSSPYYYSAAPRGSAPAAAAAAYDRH

activity, negative = inhibition, inactive:
CC(C)c1cc(C(=O)OCC(=O)N2CCN(C(=O)c3ccco3)CC2)c(O)c(C(C)C)c1 -18%, O=C(CCCN1C(=O)/C(=C\c2cccc(Br)c2)SC1=S)Nc1ccccn1 43.3%, O=C1/C(=C/c2cccc(Br)c2)SC(=S)N1CCC(=O)N(CCO)c1ccccc1 9.59% [at 26 µM], CC1(C)CC(=O)c2sc(NC(=O)CCS(=O)(=O)c3ccccc3)nc2C1 -5.34%, N#C[C@@H]1[C@@H](c2ccc(-c3cccc(F)c3)cc2)[C@H](CO)N1C(=O)NC1CCCC1 -22.6% [at 35 µM], C[C@H]1CN([C@@H](C)CO)C(=O)CCCn2nncc2CO[C@@H]1CN(C)C(=O)Nc1ccc(-c2cccs2)cc1 24.6% [at 35 µM], Cc1ccc(-c2csc(NC3OC(=O)c4ccccc43)n2)cc1 (stereo not drawn) 9.07%, COc1cccc2sc(N(CCCN(C)C)C(=O)CCS(=O)(=O)c3ccccc3)nc12 21.8%, C[C@@H]1CN([C@H](C)CO)C(=O)CCCn2cc(nn2)CO[C@H]1CN(C)C(=O)Nc1ccc(-c2cccs2)cc1 2.54% [at 35 µM], O=C(CCCN1C(=O)/C(=C\c2cccc(Br)c2)SC1=S)Nc1cccnc1 46.5%, CN(C[C@H]1N[C@@H](CO)[C@@H]1c1ccc(C2=CCCC2)cc1)C(=O)c1cccc(F)c1 279% [at 35 µM], COc1ccc(-c2cc(C(F)(F)F)nc(S(=O)(=O)CCCC(=O)Nc3cc(C)on3)n2)cc1OC 266% [at 26 µM], N#C[C@H]1N[C@H](CO)[C@@H]1c1ccc(C#Cc2ccccc2F)cc1 30.2% [at 35 µM], O=C(CCS(=O)(=O)c1ccccc1)Nc1nc2ccc(F)cc2s1 1.29%, NS(=O)(=O)c1ccc(CCN2C(=O)/C(=C\c3ccc(Cl)cc3)SC2=S)cc1 -15.3%, CN(C[C@H]1N[C@@H](CO)[C@@H]1c1ccc(C2=CCCC2)cc1)C(=O)c1ccncc1 34.4% [at 35 µM], CN(C[C@H]1N[C@@H](CO)[C@@H]1c1ccc(C2=CCCC2)cc1)C(=O)c1ccc(F)cc1 231% [at 35 µM], CC(=O)Nc1ccc(NC(=O)c2nc(S(=O)(=O)Cc3ccccc3)ncc2Cl)cc1 79.9% [at 26 µM]
